PubChem BioAssay (NCI)
The panel holds about 83,000 compounds, 20% with a hit somewhere; the sample as a whole holds those more often.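 The endpoint reported here, percent growth, reads 100 for growth as untreated, 0 for no net growth and -100 for all cells dead.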 A number with no mark means an inactive call. Activity calls are given as the source filed them. How the source made its calls: active means growth percent below 10; inactive means the rest.

Legend:
Experiment in all cases: NCI-60 one-dose screen, 48 h (100 = growth as untreated, 0 = no growth, -100 = all killed)
Conditions in all cases: 10 µM unless noted
NCI-H23 lung = tested on: NCI-H23 lung
NCI-H226 lung = tested on: NCI-H226 lung
NCI-H322M lung = tested on: NCI-H322M lung
NCI-H460 lung = tested on: NCI-H460 lung
HOP-92 NSCLC = tested on: HOP-92 NSCLC
NCI-H522 lung = tested on: NCI-H522 lung
A549/ATCC NSCLC = tested on: A549/ATCC NSCLC
786-0 renal = tested on: 786-0 renal
COLO 205 colon = tested on: COLO 205 colon
DU-145 prostate = tested on: DU-145 prostate
K-562 leukemia = tested on: K-562 leukemia
MALME-3M melanoma = tested on: MALME-3M melanoma
MDA-MB-231 breast = tested on: MDA-MB-231 breast
RXF 393 renal = tested on: RXF 393 renal
SF-268 CNS = tested on: SF-268 CNS
SF-295 CNS = tested on: SF-295 CNS
SF-539 CNS = tested on: SF-539 CNS
UACC-257 melanoma = tested on: UACC-257 melanoma
M14 melanoma = tested on: M14 melanoma
HOP-62 NSCLC = tested on: HOP-62 NSCLC

Compound | growth (NCI-H23 lung) | growth (NCI-H226 lung) | growth (NCI-H322M lung) | growth (NCI-H460 lung) | growth (HOP-92 NSCLC) | growth (NCI-H522 lung) | growth (A549/ATCC NSCLC) | growth (786-0 renal) | growth (COLO 205 colon) | growth (DU-145 prostate) | growth (K-562 leukemia) | growth (MALME-3M melanoma) | growth (MDA-MB-231 breast) | growth (RXF 393 renal) | growth (SF-268 CNS) | growth (SF-295 CNS) | growth (SF-539 CNS) | growth (UACC-257 melanoma) | growth (M14 melanoma) | growth (HOP-62 NSCLC)
CN1C(=O)/C(=C/c2cn(-c3ccccc3)nc2-c2ccccc2)SC1=S | 95.4% | 98.3% | 107% | 101% | 51.4% | 90.2% | 102% | 107% | 124% | 105% | 92.6% | 114% | 92.8% | 110% | 104% | 89.6% | 99.5% | 106% | 103% | –
Cc1ccc(C(C(N)=O)C(C(N)=O)c2ccccc2)cc1 (stereo not drawn) | 111% | 109% | 121% | 112% | 99.5% | 102% | 95.3% | 102% | 115% | 111% | 90.9% | 129% | 123% | 104% | 104% | 114% | 119% | 102% | 108% | –
CCCc1cc(NC)nc(S(=O)(=O)CC)n1 | 102% | 108% | 106% | 110% | 108% | 95.9% | 105% | 101% | 120% | 109% | 97.7% | 110% | 109% | 108% | 98.4% | 99.9% | 100% | 106% | 99.8% | –
O=C1c2c(c3c4ccc(Br)cc4oc3c3[nH]c4ccccc4c23)C(=O)N1O | 22.7% | 61.7% | 59.7% | 10.7% | -2.77% (active) | 6.86% (active) | 64.3% | 84.8% | 42.7% | 38.4% | 30.4% | 1.92% (active) | 80.1% | 31.7% | 13.9% | 34.4% | 7.26% (active) | 83.6% | 30.9% | –
Cc1ccc(-c2nc(/C=C3/C(=O)Nc4ccccc43)c3ccccn23)cc1 | 72.6% | 88.7% | 88% | 40.7% | – | 57.7% | 75.1% | 104% | – | -16.3% (active) | 81.5% | 116% | 85.2% | 38.2% | 88% | 91.9% | 94.8% | 102% | 92.3% | 91.8%
CCCNC(=O)Oc1ccc(/C(=C(/C)Cc2ccc(OC)cc2)c2ccc(OCCCN(C)C)cc2)cc1 | 82.4% | 94.7% | 88.3% | 73.3% | – | 78.5% | 77.6% | 92% | – | 94.9% | 15.3% | 82.9% | 89.9% | 74.7% | 84% | 88.2% | 97.8% | 99.2% | 71.8% | 101%
O=S(=O)(NCCCNc1nccc(-c2c(-c3ccc(F)c(O)c3)nc3occn23)n1)c1ccccc1 | 84.1% | 115% | 98.5% | 75.7% | 71% | 75.6% | 88.1% | 123% | 48.6% | 90.5% | 56.8% | -0.289% (active) | 57.7% | 70.9% | 97.3% | 104% | 105% | 29.1% | 17.2% | –
O=C(Cn1c(=O)sc2ccccc21)NNS(=O)(=O)c1ccccc1[N+](=O)[O-] | 98.6% | 101% | 104% | 108% | 104% | 88.5% | 103% | 104% | – | 105% | 98.9% | 99.9% | 104% | 119% | 97% | 103% | 99% | 99.7% | 99.4% | –
O=C(NNc1nccc(Nc2ccc(S(=O)(=O)Nc3ccncc3)cc2)n1)c1ccccc1 | 5.18% (active) | 108% | 96.9% | 119% | 103% | 94.5% | 96.8% | 93.8% | 122% | 105% | 107% | 103% | 90.9% | 109% | 95.3% | 104% | 115% | 107% | – | –
O=C(O)c1ccc(-n2cc(/C=N/Nc3ccc(F)cc3)c(-c3cc4ccccc4oc3=O)n2)cc1 | 90.8% | 101% | 85.4% | 96.5% | 81.5% | 50.9% | 92.9% | 74.6% | 110% | 91.2% | 11.6% | 79.8% | 83.7% | 113% | 76.8% | 72.1% | 85.9% | 107% | 47.3% | –
Clc1ccc(Nc2nnc(COc3ccccc3)c3ccccc23)cc1 | 4.18% (active) | 1.78% (active) | 21.2% | 3.1% (active) | -28% (active) | -17.4% (active) | 4.64% (active) | 5.25% (active) | -5.75% (active) | 10.4% | 2.77% (active) | -13.5% (active) | 11.4% | -5.93% (active) | 13.2% | -1.11% (active) | 8.42% (active) | -24.9% (active) | -9.99% (active) | –
O=C(CN1C(=O)CCC1=O)Nc1ncc(Cc2ccc(F)cc2)s1 | 98.6% | 95.9% | 102% | 106% | 99.9% | 99% | 108% | 101% | 113% | 106% | 98.5% | 99.8% | 97.4% | 109% | 91.2% | 99.3% | 98.7% | 98.5% | 103% | –
C=CCc1c(O)c(C(=O)/C=C/c2ccc(Cl)cc2)c(OC)c2ccoc12 | 57.1% | 28.7% | 75.8% | 49.8% | – | 35.7% | 47.3% | 78% | 73.7% | 78.5% | 47.2% | 34.6% | 49.4% | 21.9% | 53.8% | 33.1% | 50.7% | 39.4% | 58.3% | –
CCC(C)N(c1ccc(Cl)cc1)c1nc(-c2ccc(Br)cc2)cs1 (stereo not drawn) | 88.6% | 93.1% | 91.4% | 98% | 94.4% | 89.2% | 95.6% | 96% | 112% | 108% | 92.4% | 97.5% | 88.6% | 121% | 97.1% | 105% | 101% | 103% | 95.6% | –
CCOC(=O)c1cnc2ccccc2c1Cl | 96.9% | 99.2% | 122% | 93% | 70.4% | 92.1% | 104% | 94.3% | 96.2% | 98.3% | 116% | 126% | 85.4% | 127% | 99.5% | 107% | 85.9% | 109% | 92.2% | –
O=C1/C(=C/c2ccc(F)cc2)COc2ccc(O)c(O)c21 | 44.3% | 79.6% | 39.9% | 48.6% | 6.21% (active) | -65.1% (active) | 47.4% | -47.6% (active) | – | 18.6% | 10.6% | -10.4% (active) | -12.1% (active) | -3.02% (active) | 13.1% | 75% | -62.1% (active) | 15.8% | 37.5% | –
